Measured values taken from PubChem BioAssay.
Records with an inconclusive call do not appear. Calls of active or inactive are those of the source.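 The calls were made as follows, unless noted: active = normalized viability below 100% at a tested concentration; inactive = the rest.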

What was measured:
[1] = growth inhibition of DIPG glioma cells, dose response, cell-based, SU-DIPG-XVII, MIPE5.0, CellTiter-Glo, qHTS (AID 1347060; cut-off not given, nearly all actives have AC50 up to about 26 µM;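 as to AC50: cells exposed to compound for 48 hours before viability readout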); conditions: SU-DIPG-XVII viability, CellTiter-Glo ATP luminescence
[2] = viability loss in pontine glioma line – cell-based, SU-DIPG-XXV, MIPE5.0, CellTiter-Glo, qHTS, dose response (AID 1347065; cut-off not given, nearly all actives have AC50 up to about 26 µM;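 also: cells exposed to compound for 48 hours before ATP readout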); conditions: CellTiter-Glo ATP luminescence
[3] = JHH-DIPG-1 glioma cell viability, MIPE5.0 library, CellTiter-Glo luminescence, qHTS (AID 1347067; cut-off not given, nearly all actives have AC50 up to about 26 µM;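 also: cells exposed to compound for 48 hours before readout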); conditions: JHH-DIPG-1 glioma viability, CellTiter-Glo ATP luminescence
[4] = SU-DIPG-XXV glioma cell viability, MIPE5.0 library, qHTS (AID 1347068; cut-off not given, nearly all actives have IC50 up to about 30 µM;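 as to IC50: cells exposed to compound for 48 hours before viability readout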)
[5] = sensitizers of A549 cells to miR-34 induction, primary screen, imaging, A549 dox-inducible miR-34, nuclei and caspase counts (AID 1347080;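 active = compounds whose cell count with miR-34 switched on is under 0.7 times the count with it off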); conditions: A549 miR-34 inducible, Hoechst nuclei count, 48 h
[6] = modifiers of HSF1 nuclear foci, imaging, Selleck Cancer Library (AID 1347162; in the data active = plate-normalised HSF1 focus index below about 0.46); conditions: human cells, at 10 µM; SSMD: measured here: HSF1 foci SSMD mean; cell count: measured here: cell number; plate-normalised HSF1 focus index: stronger effect = lower value
[7] = survival rescue of mitochondrial mutant cells in low glucose, primary screen, MELAS cybrids, Rieske KO mouse fibroblasts, CellTiter-Glo (AID 1508586;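 active = mean z-score across replicates of 1.96 or higher in either the MELAS or the Rieske mutant cell line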;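 also: z relative to plate mean and SD of compound and empty wells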)
[8] = ovarian cancer cell viability with rucaparib, profiling panel, oncology-focused library, rucaparib conditional (AID 1508598); conditions: patient-derived ovarian cancer cells, CellTiter-Glo viability, 144 h, stronger effect = lower value

Cc1cc(C)c(S(=O)(=O)N(CCc2cccc(Br)c2)Cc2ccc(-c3cccc(S(C)(=O)=O)c3)cc2)c(C)c1
inactive: outcome [1] | outcome [2] | outcome [3] | outcome [4]

N=C(N)c1ccc2nc(-c3cc(CC(=O)N[C@@H](CC(=O)O)C(=O)O)cc(-c4cc(S(N)(=O)=O)ccc4O)c3O)[nH]c2c1
inactive: outcome [1] | outcome [2] | outcome [3] | outcome [4]

COC(=O)c1ccc([C@H]2c3[nH]c4ccccc4c3C[C@H](C(=O)OC)N2C(=O)CCl)cc1
active: AC50 [1] 13.2 µM | AC50 [2] 5.25 µM | AC50 [3] 2.35 µM | IC50 [4] 14.8 µM

COc1cc2c(NC3CCN(C)CC3)nc(N3CCCN(C)CC3)nc2cc1OCCCN(C)C
inactive: outcome [1] | outcome [2] | outcome [3] | outcome [4]

COc1cc(-c2cn(C)c(=O)c3cnccc23)c(OC)cc1CN(C)C
inactive: outcome [1] | outcome [2] | outcome [3] | outcome [4]

CC(=O)N1CCN(c2ccc(NC(=O)Cc3cnc(-c4ccnc(F)c4)c(C)c3)nc2)CC1
inactive: outcome [1] | outcome [2] | outcome [3] | outcome [4]

CCn1c(=O)c(-c2ccc(Cl)cc2Cl)cc2cnc(Nc3ccc(N4CCNCC4)c(F)c3)nc21
inactive: outcome [3] | outcome [4]
active: AC50 [1] 0.59 µM | AC50 [2] 0.59 µM

CCc1ccc2nc(Nc3cc(Cc4ccccc4)nc(NC4CCC(O)CC4)n3)sc2c1 (stereo unspecified)
active: AC50 [1] 26.3 µM | AC50 [2] 18.6 µM | AC50 [3] 20.9 µM
inactive: outcome [4]

CN1CCN(C2CCC(n3cc(-c4ccc(Oc5ccccc5)cc4)c4c(N)ncnc43)CC2)CC1 (stereo unspecified)
active: AC50 [1] 1.48 µM | AC50 [2] 1.86 µM | AC50 [3] 7.42 µM | IC50 [4] 8.33 µM

CCC(CC)CC1(C(=O)Nc2ccccc2SC(=O)C(C)C)CCCCC1
9550: cell count ([5]; measured here: total cells with miR-34 induction, stronger effect = lower value)
10700: cell count ([5]; measured here: total cells without miR-34 induction)
6890: cell count [6]
inactive: outcome [1] | outcome [2] | outcome [3] | outcome [4] | fold change ([5]; stronger effect = lower value, cell number ratio, induced over uninduced) 0.89 | plate-normalised HSF1 focus index [6] 1.09 | z-score ([7]; MELAS cybrid survival, CellTiter-Glo 48 h, stronger effect = higher value) -0.325 | viability ([8]; at 0.000305 µM, OCI-C5x cells, with rucaparib 10 µM, 100% = cells with rucaparib alone) 115% | viability ([8]; at 0.000305 µM, OCI-C5x cells, without rucaparib) 112% | viability ([8]; at 0.00122 µM, OCI-C5x cells, with rucaparib 10 µM, 100% = cells with rucaparib alone) 109% | viability ([8]; at 0.00122 µM, OCI-C5x cells, without rucaparib) 105% | viability ([8]; at 0.00488 µM, OCI-C5x cells, with rucaparib 10 µM, 100% = cells with rucaparib alone) 111% | viability ([8]; at 0.00488 µM, OCI-C5x cells, without rucaparib) 114% | viability ([8]; at 0.00488 µM, OCI-P5x cells, with rucaparib 20 µM, 100% = cells with rucaparib alone) 101% | viability ([8]; at 0.0195 µM, OCI-C5x cells, with rucaparib 10 µM, 100% = cells with rucaparib alone) 127% | viability ([8]; at 0.0195 µM, OCI-C5x cells, without rucaparib) 110% | viability ([8]; at 0.0195 µM, OCI-P5x cells, with rucaparib 20 µM, 100% = cells with rucaparib alone) 104% | viability ([8]; at 0.0195 µM, OCI-P5x cells, without rucaparib) 108% | viability ([8]; at 0.0781 µM, OCI-C5x cells, with rucaparib 10 µM, 100% = cells with rucaparib alone) 110% | viability ([8]; at 0.0781 µM, OCI-C5x cells, without rucaparib) 115% | viability ([8]; at 0.0781 µM, OCI-P5x cells, with rucaparib 20 µM, 100% = cells with rucaparib alone) 104% | viability ([8]; at 0.0781 µM, OCI-P5x cells, without rucaparib) 103% | viability ([8]; at 0.313 µM, OCI-C5x cells, without rucaparib) 121% | viability ([8]; at 0.313 µM, OCI-P5x cells, with rucaparib 20 µM, 100% = cells with rucaparib alone) 107% | viability ([8]; at 0.313 µM, OCI-P5x cells, without rucaparib) 103% | viability ([8]; at 1.25 µM, OCI-C5x cells, with rucaparib 10 µM, 100% = cells with rucaparib alone) 113% | viability ([8]; at 1.25 µM, OCI-C5x cells, without rucaparib) 126% | viability ([8]; at 1.25 µM, OCI-P5x cells, with rucaparib 20 µM, 100% = cells with rucaparib alone) 107% | viability ([8]; at 1.25 µM, OCI-P5x cells, without rucaparib) 102% | viability ([8]; at 5 µM, OCI-C5x cells, with rucaparib 10 µM, 100% = cells with rucaparib alone) 110% | viability ([8]; at 5 µM, OCI-C5x cells, without rucaparib) 120% | viability ([8]; at 5 µM, OCI-P5x cells, with rucaparib 20 µM, 100% = cells with rucaparib alone) 103% | viability ([8]; at 5 µM, OCI-P5x cells, without rucaparib) 108%
1.25: z-score ([7]; Rieske KO mouse fibroblast survival, CellTiter-Glo 72 h)
active: viability ([8]; at 0.000305 µM, OCI-P5x cells, with rucaparib 20 µM, 100% = cells with rucaparib alone) 92.5% | viability ([8]; at 0.000305 µM, OCI-P5x cells, without rucaparib) 91.2% | viability ([8]; at 0.00122 µM, OCI-P5x cells, with rucaparib 20 µM, 100% = cells with rucaparib alone) 97.3% | viability ([8]; at 0.00122 µM, OCI-P5x cells, without rucaparib) 96% | viability ([8]; at 0.00488 µM, OCI-P5x cells, without rucaparib) 99.6% | viability ([8]; at 0.313 µM, OCI-C5x cells, with rucaparib 10 µM, 100% = cells with rucaparib alone) 99.9%
0.858: fold change ([5]; measured here: relative caspase fold change +Dox/-Dox)
1.84: SSMD [6]
